About 83,000 compounds went through this panel and 20% of them were active in at least one assay; those are over-represented in the sample as a whole.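 Single-concentration screen, 48 h exposure, 96-well plates. Endpoint: percent growth. Below 10 = active.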 Values without a mark were called inactive. Activity calls are given as the source filed them.
Tests used:
Experiment in all cases: NCI-60 one-dose screen, 48 h (100 = growth as untreated, 0 = no growth, -100 = all killed)
Details in all cases: 10 µM
[1] = test system: T-47D breast
[2] = test system: BT-549 breast
[3] = test system: MDA-MB-435 melanoma
[4] = test system: SW-620 colon
[5] = test system: MCF7 breast
[6] = test system: HCT-116 colon
[7] = test system: HCC-2998 colon
[8] = test system: KM12 colon
[9] = test system: MDA-MB-468 breast

Structure (SMILES)	growth [1]	growth [2]	growth [3]	growth [4]	growth [5]	growth [6]	growth [7]	growth [8]	growth [9]
N#Cc1ccc(-c2nn(-c3ccc(C(=O)O)cc3)cc2CNc2ccc(Cl)cc2)cc1	74.3%	62.6%	89.7%	87.2%	70.8%	53.8%	89.4%	67%	116%
N[C@@H](CSSC[C@H](N)C(=O)Nc1ccc(OCC2CCCC2)cc1)C(=O)Nc1ccc(OCC2CCCC2)cc1	-68.9% (active)	-63.5% (active)	-100% (active)	-84% (active)	-73% (active)	-35.9% (active)	-96.5% (active)	-80.6% (active)	-93.4% (active)
CC1=C2C(=C[C@@](C)(COCOCCCl)[C@@H]2O)C(=O)[C@](C)(O)C12CC2	-15.8% (active)	-81.2% (active)	-81.1% (active)	0.591% (active)	-46.2% (active)	12.6%	-91.7% (active)	0.906% (active)	-89.9% (active)
COc1ccc(Nc2nc(N)n(Cc3cccc(Br)c3)n2)cc1	13.4%	-8.47% (active)	-18.2% (active)	18.3%	1.86% (active)	12%	-13.1% (active)	1.74% (active)	-12.3% (active)
CC1(C)CC[C@]2(C(=O)NCCCNCCCCNCCCN)CC[C@]3(C)C(=CC[C@@H]4[C@@]5(C)Cc6c([nH]c7ccccc67)C(C)(C)[C@@H]5CC[C@]43C)[C@H]2C1	78.7%	109%	106%	113%	62.9%	65.3%	96.5%	96.4%	75.3%
COc1ccc(CCN2C(=O)/C(=C/c3csc(C#N)n3)SC2=S)cc1	-5.27% (active)	-44.6% (active)	-23.6% (active)	-14.6% (active)	-0.841% (active)	-63.2% (active)	-32.8% (active)	-61.4% (active)	-67.2% (active)
CCCS(=O)(=O)c1oc(-c2ccc(F)cc2)nc1S(=O)(=O)c1ccc(F)cc1	-67.9% (active)	-32.1% (active)	-80.3% (active)	-77.6% (active)	-65.7% (active)	3.42% (active)	-59.8% (active)	41.8%	-91.4% (active)
O=C1Nc2ccc(Cl)cc2/C1=C/c1cccc(OCc2ccccc2)c1	12.5%	41.9%	35.4%	45.4%	9.65% (active)	17%	50.6%	38.9%	-10.2% (active)
COc1cc(C2CC(c3ccccc3)=Nc3c(N)nc(N)nc3N2)ccc1Oc1nc(Nc2ccc(F)cc2)nc(N(C)C)n1 (configuration not stated)	54.4%	45%	15.4%	44.6%	2.04% (active)	3.43% (active)	47.7%	31.6%	1.47% (active)
NS(=O)(=O)c1ccc(NC(=O)CSc2ccc(-c3ccccc3)nn2)c(Br)c1	37.4%	46.3%	94.4%	99.5%	79%	48.7%	77.9%	85.3%	98%
O=C(NO)c1ccc(CN2CCN(c3nc(-c4ccccc4)c4ccccc4n3)CC2)cc1	8.88% (active)	35.8%	27.8%	15.6%	9.79% (active)	18.9%	12.6%	18.7%	-14.2% (active)
O=C(c1ccc(Cl)cc1)C1[C@H](c2ccc(Br)cc2)[C@@H](c2ccccc2)NC12C(=O)Nc1ccccc12 (some centres not stated)	1.59% (active)	-9.62% (active)	-46.5% (active)	3.46% (active)	-4.24% (active)	10.7%	-39.3% (active)	-3.73% (active)	-6.54% (active)
CN(CCO)c1oc(-c2ccccc2)nc1[P+](c1ccccc1)(c1ccccc1)c1ccccc1	0.664% (active)	-22.5% (active)	2.53% (active)	11.5%	0.978% (active)	6.5% (active)	10.8%	-39.4% (active)	-55.9% (active)
N#Cc1c(NC(=O)c2ccc(C(F)(F)F)cc2)sc2c1CCC(=O)C2	-36.9% (active)	-80.6% (active)	-41.4% (active)	-63% (active)	-16.9% (active)	-46.3% (active)	-96.7% (active)	-36.3% (active)	-71% (active)
O=C(N=Nc1c(O)[nH]c2ccc(Br)cc12)c1ccc2nc(-c3ccccc3)[nH]c2c1	-67.4% (active)	-71% (active)	-88.9% (active)	-60% (active)	-53.4% (active)	-28.3% (active)	-78% (active)	2.92% (active)	-85.8% (active)
O=c1oc2ccc(-c3ccc(F)cc3F)cc2c(=O)n1-c1ccc(F)c(Cl)c1	-11.8% (active)	-51.9% (active)	-17.7% (active)	3.17% (active)	-17.2% (active)	4.77% (active)	2.58% (active)	-22.7% (active)	-47% (active)
CC1(C)[C@@H](NCO)CC[C@]2(C)[C@H]3C(=O)C=C4[C@@H]5C[C@](C)(CO)CC[C@]5(C)CC[C@@]4(C)[C@]3(C)CC[C@@H]12	63.9%	81.8%	59.9%	35.2%	33.7%	37.8%	40.8%	65.7%	47.2%
C#CCNC(=O)CCC(=O)OC[C@]12CC[C@@H](C(=C)C)[C@@H]1C1CC[C@@H]3[C@@]4(C)CCCNC(C)(C)[C@@H]4CC[C@@]3(C)[C@]1(C)CC2 (some centres not stated)	10.9%	11%	-32.2% (active)	-92.3% (active)	-65.7% (active)	-60.3% (active)	-99.1% (active)	6.5% (active)	-94.9% (active)
Cc1ccc(-c2nc3ccc(C(=O)N=Nc4c(O)[nH]c5ccc([N+](=O)[O-])cc45)cc3[nH]2)cc1	51.8%	98.7%	62.6%	42.2%	65.9%	12.7%	54%	104%	59%
N#Cc1c(-c2ccc(F)cc2)nc(SCc2ccc(F)cc2)nc1N1CCOCC1	73.2%	64.3%	93.5%	85.5%	63.7%	66%	87.4%	87.2%	62.1%
CO[C@@H]1CSSC1Cn1nc(-c2ccc(Oc3ccccc3)cc2)c2c(N)ncnc21 (some centres not stated)	7.37% (active)	35.5%	-72.1% (active)	29.1%	16.5%	9.66% (active)	47.5%	38%	-12.9% (active)
COc1ccc(C(=O)CSc2nnc(-c3c[nH]c4ccccc34)n2-c2ccccc2)cc1	56.7%	24.7%	69.1%	86.3%	45.6%	52.5%	77.8%	88.1%	59.8%
COc1ccc(NC(=O)Nc2ccc(OCC(=O)N=Nc3c(O)[nH]c4ccc([N+](=O)[O-])cc34)cc2)cc1	32.6%	27.5%	106%	98.3%	38.2%	85.6%	66.6%	18%	30.2%
O=C(CSc1nnc(-c2c[nH]c3ccccc23)n1-c1ccccc1)c1ccc(Br)cc1	22%	65.2%	40.9%	79.8%	53.4%	54.3%	31.7%	34.6%	22%
COc1ccc(-c2nc(Nc3ccccc3S(N)(=O)=O)c3ccccc3n2)cc1	35.7%	85.8%	34.1%	8.47% (active)	9.02% (active)	-42.9% (active)	12%	6.25% (active)	-13.4% (active)
COc1cc2c(c(OC)c1OC)C(=O)CC(c1cccc(NC(=O)c3cccc(N)c3)c1)O2 (configuration not stated)	35.5%	63.8%	77.4%	94.1%	57.8%	65.4%	114%	72.2%	65.6%
C=C1CCC2C3(C)COC(c4cccc(F)c4)OC3CCC2(C)C1CC(O)C1=CCOC1=O (configuration not stated)	37.9%	-4.37% (active)	57.7%	6.42% (active)	14.2%	-7.46% (active)	63.1%	59.6%	52.1%
O=C(CSc1nnc(-c2c[nH]c3ccccc23)n1-c1ccccc1)c1ccc(Cl)cc1	54.6%	69.8%	79.2%	70.3%	38.4%	45.7%	78.1%	78.7%	46.4%
